PI5P4Ka inh – inhibitors of human PI5P4K alpha. PI5P4Kalpha enzyme, ADP-Glo luminescence, 60 min; stronger effect = lower value. AID 652105. actives 1.2% (n = 330,000). max response, %. P48426; active means max response of -50% or lower; inconclusive means between -30% and -50%; inactive means -30% or higher; further: value at the top dose of about 77 µM; on the % scale 0 is the no-effect control and ±100 the full control effect
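Single end-point luminescence (ADP-Glo) quantified ADP from PI5P4Kalpha turnover; ATP 5 microM final, 1 h at RT, 0.1% CHAPS and 0.28 mM EGTA in HEPES pH 7.4.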
WRN helicase inh – blocks human WRN helicase. Q14191. WRN helicase unwinding, fluorescent forked duplex, kinetic. Potency, µM (highest dose often 114 µM), without a hit: top-dose activity change, negative = inhibition, usual class: inhibitors. actives 0.46% (n = 360,000). AID 651768; further: potency means the concentration at half of the fitted maximal effect; on the % scale 0 is the no-effect control and ±100 the full control effect; nearly all actives have a fitted effect of over 55% in size
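Enzyme (20 nM final) and test compound sit together 15 min at room temperature before substrate addition. Substrate is a single-forked duplex oligonucleotide (100 nM) labelled with fluorophore and quencher, with 2 mM ATP; helicase unwinding raises red fluorescence, read kinetically.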
POLB inh – inhibitors of human DNA polymerase beta. P06746. Pol beta primer extension/strand displacement, fluorescence kinetic. Potency, µM (top dose mostly 114 µM), without a hit: at the highest dose activity change, negative = inhibition, hits mostly inhibitors. actives 1.3% (n = 340,000). AID 485314; further: potency means the concentration at half of the fitted maximal effect; on the % scale 0 is the no-effect control and ±100 the full control effect
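Human Pol beta at 10 nM; strand-displacement substrate 50 nM final. Compound exposure 15 min at room temperature before start, reaction 10 min at room temperature.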
POLK inh – DNA polymerase kappa (human) inhibition; Q9UBT6; purified Pol kappa, fluorescent DNA synthesis assay, 10 min; Potency, µM (series often up to 107 µM), for inactives: at the highest dose activity, negative = inhibition, actives largely listed as inhibitors; actives 0.53% (n = 400,000); AID 588579; further: potency means the concentration at half of the fitted maximal effect; on the % scale 0 is the no-effect control and ±100 the full control effect
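Readout: fluorescence, taken kinetically at 0 and 10 min. Conditions: 10 nM Pol kappa, 15 min RT compound preincubation, 50 nM substrate final. Controls: enzyme-free buffer wells.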
Pol eta inh – DNA polymerase eta (human) inhibition; Q9Y253; recombinant Pol eta, fluorescent DNA replication assay; Potency, µM (top dose mostly 114 µM), for the others: at the top dose activity change, negative = inhibition, most hits filed as inhibitors; actives 1.2% (n = 390,000); AID 588591; further: potency means the concentration at half of the fitted maximal effect; on the % scale 0 is the no-effect control and ±100 the full control effect
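Pol eta at 10 nM preincubated with compounds 15 min at room temperature; reaction started with fluorescent substrate (50 nM final) and read kinetically at 0 and 10 min.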
POLI inh – inhibitors of human DNA polymerase iota; Pol iota fluorescent replication assay, 10 min; AID 588590; Potency, µM (series often up to 115 µM), for the others: at the top dose activity, negative = inhibition, actives largely listed as inhibitors; Q9UNA4; actives 1% (n = 390,000); further: potency means the concentration at half of the fitted maximal effect
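Fluorescent replication assay read twice, at 0 min and 10 min after adding 50 nM (final) substrate. Enzyme (10 nM) and compounds were first incubated 15 min at room temperature; enzyme-free buffer wells were negative controls.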
Numbers without * were called inactive; ? = inconclusive; · = not tested or not shown; [ ] = remark or other dose. An excerpt weighted towards active compounds, which were near 2.8% of everything screened. Unless noted, the call rests on the fitted dose curve; in most records, active means well fitted curve in the direction sought with a large enough effect; inconclusive means small, poorly fitted or top-dose-only effect, or another doubt; inactive means no such curve, though single readings can be large; an effect the other way counts as inactive or inconclusive.

SMILES	PI5P4Ka inh	WRN helicase inh	POLB inh	POLK inh	Pol eta inh	POLI inh
CC(C(=O)Nc1ccc([N+](=O)[O-])cc1Cl)N1CCN(S(=O)(=O)c2cccs2)CC1 (centres undefined)	4.0	-15.6%	·	-10.9%	-1.5%	14.4%
CC(=O)c1ccc(OCC(=O)OCC(=O)c2ccc(S(=O)(=O)N3CCCCC3)cc2)cc1	?	-3.5%	·	·	-13.4%	·
O=S(=O)(Cc1cc(NCc2ccccc2)nc(-c2ccncc2)n1)c1ccccc1	-2.2	2.7%	79.4µM*	-2.5%	-8.8%	89.3%
O=C(NN1C(=O)/C(=C/c2ccc(O)cc2)SC1=S)c1ccccc1O	?	-13.9%[11.6 µM]	-20.3%	-25.8%	79.4µM*	?
O=C(CSc1nc2ccccc2n1Cc1ccccc1)N/N=C/c1ccco1	·	-11.0%	-22.5%	-7.6%	-4.8%	-13.6%
O=C(O)c1ccccc1N/N=C/C1=C(N2CCOCC2)C(=C\c2ccccc2)/CC1	-21.7	?	?	?	44.7µM*	14.1µM*
Cc1ccc(C(=O)NNC(=O)CSc2nnc(C(C)C)n2C)cc1	1.2	8.0%	14.0%	0.0%	-11.2%	36.7%
CC1=NN(c2cccc(Cl)c2)C(=O)C1	7.6	-19.3%[57.1 µM]	0.5%	-20.4%	-16.0%	3.55µM*
Cc1ccc(C(=O)N/N=C\c2ccc(-c3ccc(Cl)cc3)o2)cn1	-7.8	-11.8%	1.8%	-8.1%	-14.3%	16.3%
COc1ccc(NC(=O)C2CCN(S(=O)(=O)c3cccc4nonc34)CC2)cc1	-1.6	-12.3%[57.1 µM]	21.6%	-1.7%	-5.2%	45.8%
COc1ccc(Br)cc1C=NNS(=O)(=O)c1ccc(C)cc1	11.3	2.9%	·	·	-12.0%	·
CCOc1cc(CNc2ccc(O)cc2)cc(Br)c1OCc1ccccc1	·	·	-2.4%	-10.0%	-23.9%	39.8µM*
S=c1[nH]nc2ccc3ccccc3n12	-60.8*	3.7%	·	·	·	·
COc1ccc(C(c2c(C)[nH]n(-c3ccccc3)c2=O)c2c(C)[nH]n(-c3ccccc3)c2=O)cc1OC	4.9	?	32.0%	-11.8%	-5.2%	1.26µM*
CCOc1cc(NC(=O)c2ccco2)c(OCC)cc1NC(=O)c1cc(OC)c(OC)c(OC)c1	0.9	0.8%	-5.7%	-10.6%	-4.1%	39.3%
CC(C)(C)n1ncc2c(=O)n(Cc3cccc(C#N)c3)cnc21	·	·	·	6.3%	·	-0.6%
O=C(COC(=O)c1ccc([N+](=O)[O-])o1)NCCCc1ccccc1	-6.6	22.2%	·	-23.5%	89.1µM*	?
O=C(Cc1ccc(S(=O)(=O)N2CCOCC2)s1)Nc1ccc(S(=O)(=O)N2CCCCC2)cc1	-25.5	?	·	-13.2%	-10.9%	-7.6%
CC(=O)O[C@@H]1[C@H]2[C@@H](C[C@@H](C)[C@@H]3C=CC(=O)[C@@]13C)OC(=O)[C@@H]2C	4.2	-2.6%	1.3%	6.4%	6.1%	-24.1%
CCn1c(=O)c(=O)n(CC)c2cc(N3CCCCC3)c(NC(=O)c3ccccc3OC)cc21	·	·	1.4%	2.0%	-12.4%	44.3%
COC(=O)c1ccc2c(c1)C(C)(C)C(/C=C/c1ccc(OC)c(OC)c1OC)=[N+]2C	-19.7	50.1µM*	?	?	-3.1%	?
Cc1ccc(-c2cc(C(=O)N3CCN(S(=O)(=O)c4ccc(Br)cc4)CC3)[nH]n2)cc1C	·	·	47.7%	-10.2%	-2.4%	7.2%
CC(=O)Oc1c(/C=C(\C#N)C(N)=O)[nH]c2ccccc12	-58.8*	5.2%	1.6%	-4.9%	-8.6%	35.2%
COc1ccc(S(=O)(=O)N2CCOCC2)cc1NC(=O)COC(=O)c1ccc([N+](=O)[O-])s1	19.0	-13.1%[11.6 µM]	·	-24.3%	?	89.1µM*
CC(C)COc1ccc(CC(=O)NO)cc1	·	·	·	-15.8%	·	48.2%
CCOc1ccc(C2/C(=C(\O)c3ccc4c(c3)OCCO4)C(=O)C(=O)N2CCN2CCOCC2)cc1OC (centres undefined)	0.2	1.5%	42.9%	2.9%	-6.3%	27.4%
CC(/C=C/C1(O)C(C)CC(O)CC1(C)C)OC1OC(CO)C(O)C(O)C1O (centres undefined)	6.7	-15.1%	25.1µM*	56.2µM*	35.5µM*	?
